Measurements taken from the supplement of paper PMC3545927.
This is one part of the list. No count for the full screen is at hand.

B1: HC1524 (peptide)
chain: CAGLQDCTMLAGNASASA
B2: HC1957 (peptide)
chain: CASCTTPCSGAGNASASA
B3: HC1500 (peptide)
chain: CARLYVGGPLAGNASASA
B4: HC1374 (peptide)
chain: CATGALVTPCAGNASASA
B5: HC1385 (peptide)
chain: CASLLRHHNLAGNASASA
B6: FS-53 (peptide)
chain: CALNERLKRVAGNASASA
B7: FS-256 (peptide)
chain: CAIQARAKRVAGNASASA
B8: FS-1633 (peptide)
chain: CAICQRVKRVAGNASASA
B9: FS-188 (peptide)
chain: CARLLRHKRMAGNASASA
B10: FS-148 (peptide)
chain: CAVDIRLKRVAGNASASA
B11: HC861 (peptide)
chain: CADELAAKLVAGNASASA
B12: FS-112 (peptide)
chain: CAYSHRWKRNAGNASASA
B13: HC1531 (peptide)
chain: CAVVICESAGAGNASASA
B14: HC2221 (peptide)
chain: CAEVVTSNWVAGNASASA
B15: HC805 (peptide)
chain: CASPITYSTYAGNASASA
B16: HC876 (peptide)
chain: CADVVVVATDAGNASASA
B17: HC1487 (peptide)
chain: CAIRTEEAIYAGNASASA
B18: HC649 (peptide)
chain: CASQMETKLIAGNASASA
B19: HC449 (peptide)
chain: CANTLHCPTDAGNASASA
B20: FS-817 (peptide)
chain: CALAWRSGRVAGNASASA
B21: FS-903 (peptide)
chain: CAYSHRHKRVAGNASASA
B22: FS-1631 (peptide)
chain: CAHLERHKRVAGNASASA
B23: HC1235 (peptide)
chain: CAVGLHEYPVAGNASASA
B24: HC2050 (peptide)
chain: CAVVCCSVSYAGNASASA
B25: HC1763 (peptide)
chain: CAMEECSQHAAGNASASA
B26: HC1721 (peptide)
chain: CAMENCSQHLAGNASASA
B27: HC1847 (peptide)
chain: CATFPCSGSWAGNASASA
B28: FS-1966 (peptide)
chain: CARQKRSDLYAGNASASA
B29: HC948 (peptide)
chain: CAQTKQSGENAGNASASA
B30: FS-1768 (peptide)
chain: CARQKRILVNAGNASASA
B31: FS-2323 (peptide)
chain: CAYPKRSSEVAGNASASA
B32: FS-2631 (peptide)
chain: CALQKRSSRHAGNASASA
B33: FS-1984 (peptide)
chain: CAIGKRSVEYAGNASASA
B34: FS-3038 (peptide)
chain: CARQKRSVENAGNASASA
B35: FS-2591 (peptide)
chain: CARQYRSAYYAGNASASA
B36: FS-2246 (peptide)
chain: CADQKRSLESAGNASASA
B37: HC1008 (peptide)
chain: CAIPDREVLYAGNASASA
B38: HC295 (peptide)
chain: CAATLCSALYAGNASASA
B39: HC1474 (peptide)
chain: CAAWKSKKTPAGNASASA
B40: HC685 (peptide)
chain: CAGRDKNQVEAGNASASA
B41: HC588 (peptide)
chain: CAAQLHVWIPAGNASASA
B42: HC659 (peptide)
chain: CAINGLPVSAAGNASASA
B43: FS-3037 (peptide)
chain: CARQKRSSEAAGNASASA
B44: FS-2170 (peptide)
chain: CARQKRSVSIAGNASASA
B45: HC1363 (peptide)
chain: CAWSTVSSEAAGNASASA
B46: FS-2361 (peptide)
chain: CARQKRIHSAAGNASASA

Target: furin, P09958
Sequence (P09958 whole entry): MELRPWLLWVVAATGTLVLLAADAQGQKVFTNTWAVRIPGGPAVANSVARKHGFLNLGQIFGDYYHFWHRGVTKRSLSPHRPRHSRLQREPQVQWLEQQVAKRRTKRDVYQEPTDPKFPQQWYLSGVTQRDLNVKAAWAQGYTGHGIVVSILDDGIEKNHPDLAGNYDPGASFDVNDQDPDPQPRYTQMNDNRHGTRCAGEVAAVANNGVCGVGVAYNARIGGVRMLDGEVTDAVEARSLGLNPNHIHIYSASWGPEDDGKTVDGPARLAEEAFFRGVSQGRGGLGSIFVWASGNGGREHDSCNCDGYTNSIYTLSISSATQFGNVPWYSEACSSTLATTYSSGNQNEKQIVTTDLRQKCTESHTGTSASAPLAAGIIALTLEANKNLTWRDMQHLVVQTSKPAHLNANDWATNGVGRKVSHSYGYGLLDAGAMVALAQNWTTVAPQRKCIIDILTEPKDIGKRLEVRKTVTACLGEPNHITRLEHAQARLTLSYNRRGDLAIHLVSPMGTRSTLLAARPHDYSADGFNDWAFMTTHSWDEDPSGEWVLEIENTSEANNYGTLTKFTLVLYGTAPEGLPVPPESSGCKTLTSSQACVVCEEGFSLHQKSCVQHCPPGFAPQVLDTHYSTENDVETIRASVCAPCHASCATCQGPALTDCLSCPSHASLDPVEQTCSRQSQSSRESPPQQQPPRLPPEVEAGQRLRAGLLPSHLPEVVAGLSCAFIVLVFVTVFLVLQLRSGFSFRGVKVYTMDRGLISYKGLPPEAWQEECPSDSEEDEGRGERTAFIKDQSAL
Assay: furin cleavage Z-score vs untreated control; higher = more cleavage, active = 3.5 or more, inactive = 1 or less, 8 variable residues between constant flanks
In short: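 In 50 mM HEPES pH 7.5 with CaCl2 and NaCl, purified furin was incubated with bead-anchored 8-mer peptide–cDNA fusions at 1:10 enzyme:substrate in 0.01 ml. Incubation times were 7.5, 15 and 30 min. DNA set free by cleavage was adapter-tagged by PCR and sequenced, with read counts taken as abundance. Log counts relative to furin-free reactions, after lowess adjustment and median absolute deviation scaling, form the cleavage Z-score.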

Row | Sequence | furin cleavage Z-score (7.5 min) | furin cleavage Z-score (15 min) | furin cleavage Z-score (30 min)
1 | B1 | 1.18 | 0.431 (inactive) | 0.816 (inactive)
2 | B2 | 0.117 (inactive) | -0.946 (inactive) | 0.203 (inactive)
3 | B3 | -0.16 (inactive) | 0.662 (inactive) | 0.78 (inactive)
4 | B4 | 1.46 | -0.486 (inactive) | -0.745 (inactive)
5 | B5 | -0.346 (inactive) | 0.336 (inactive) | 0.383 (inactive)
6 | B6 | 2.86 | 3.12 | 3.89 (active)
7 | B7 | 4.63 (active) | 3.93 (active) | 4.73 (active)
8 | B8 | 0.73 (inactive) | -0.331 (inactive) | 1.69
9 | B9 | 8.79 (active) | 8.2 (active) | 6.11 (active)
10 | B10 | 0.517 (inactive) | 1.34 | 1.54
11 | B11 | -0.523 (inactive) | 0.896 (inactive) | 0.946 (inactive)
12 | B12 | 7.46 (active) | 8.5 (active) | 7.17 (active)
13 | B13 | 0.204 (inactive) | -0.473 (inactive) | 1.4
14 | B14 | -0.745 (inactive) | -1.12 (inactive) | -0.494 (inactive)
15 | B15 | 0.448 (inactive) | 0.103 (inactive) | -0.462 (inactive)
16 | B16 | -1.44 (inactive) | -0.376 (inactive) | -0.463 (inactive)
17 | B17 | -0.614 (inactive) | -0.579 (inactive) | -0.877 (inactive)
18 | B18 | 1.65 | 0.44 (inactive) | -0.0666 (inactive)
19 | B19 | -0.243 (inactive) | -1.86 (inactive) | -0.583 (inactive)
20 | B20 | -2.25 (inactive) | -0.244 (inactive) | 0.218 (inactive)
21 | B21 | 5.57 (active) | 7.12 (active) | 6.65 (active)
22 | B22 | 7.08 (active) | 8.35 (active) | 8.68 (active)
23 | B23 | -0.411 (inactive) | -0.271 (inactive) | -1.96 (inactive)

Row | Sequence | furin cleavage Z-score (7.5 min) | furin cleavage Z-score (15 min) | furin cleavage Z-score (30 min)
24 | B24 | -0.658 (inactive) | -0.454 (inactive) | -0.515 (inactive)
25 | B25 | -0.182 (inactive) | -0.0436 (inactive) | 1.21
26 | B26 | 0.959 (inactive) | 2.87 | 0.898 (inactive)
27 | B27 | -0.0484 (inactive) | -0.806 (inactive) | -1.82 (inactive)
28 | B28 | 4.32 (active) | 5.36 (active) | 5.43 (active)
29 | B29 | -0.725 (inactive) | -1.67 (inactive) | -1.53 (inactive)
30 | B30 | -0.183 (inactive) | -1.46 (inactive) | 0.612 (inactive)
31 | B31 | -0.277 (inactive) | -2 (inactive) | 0.081 (inactive)
32 | B32 | 5.41 (active) | 7.89 (active) | 8.89 (active)
33 | B33 | 1.53 | 2.52 | 3.58 (active)
34 | B34 | 10.2 (active) | 9.71 (active) | 8.9 (active)
35 | B35 | -0.594 (inactive) | 0.967 (inactive) | 2.18
36 | B36 | -0.764 (inactive) | -1.16 (inactive) | -0.0942 (inactive)
37 | B37 | -1.25 (inactive) | -0.885 (inactive) | -0.354 (inactive)
38 | B38 | 1.6 | -0.694 (inactive) | 0.385 (inactive)
39 | B39 | -0.115 (inactive) | 0.0818 (inactive) | -0.362 (inactive)
40 | B40 | 0.288 (inactive) | -0.161 (inactive) | -1.36 (inactive)
41 | B41 | -0.31 (inactive) | -0.454 (inactive) | -0.108 (inactive)
42 | B42 | -0.744 (inactive) | -0.464 (inactive) | -0.336 (inactive)
43 | B43 | 9.89 (active) | 9.51 (active) | 6.34 (active)
44 | B44 | 3.57 (active) | 5.04 (active) | 6.27 (active)
45 | B45 | 1.2 | -0.449 (inactive) | 0.19 (inactive)
46 | B46 | -1.05 (inactive) | -0.069 (inactive) | -0.712 (inactive)
